Screening data (PubChem BioAssay)
This is a sample that favours compounds with a hit; in the whole collection about 21% have one here.
IL-1B inflam inh: inflammasome signaling inhibition, IL-1 beta readout. activity change, % at 57.5 µM. THP-1 LPS/ATP IL-1B secretion, AlphaLISA, 16 h; active compounds read low. 360,000 compounds, 4.7% hits; in the data active = activity change below about -50%; inconclusive = mostly about -30% to -49%
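THP-1 cells pretreated 1 hr with compounds (up to 57.5 uM final), then stimulated with LPS (250 ng/mL final) plus ATP (1.25 mM final); secreted IL-1B measured by AlphaLISA after 16 hr, decreased signal indicating inhibition.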
DT40 TDP1 no CPT: qHTS for Inhibitors of human tyrosyl-DNA phosphodiesterase 1 (TDP1): qHTS in cells in absence of CPT; DT40 Tdp1-/- hTDP1 cells, no CPT, ATP luminescence, 48 h; Potency, µM (highest dose often 46.2 µM), without a hit: top-dose activity change, negative = growth inhibition, usual class: inhibitors; 420,000 compounds, 15% hits; also: potency is read from the fitted curve at half-maximal effect; nearly all actives have a fitted effect of over 55% in size
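DT40 Tdp1-/-;hTDP1 cells, no CPT (DMSO vehicle only), 400 cells/well; compounds pin-transferred; ≥48 hr, 37 °C; CellTiter-Glo 30 min RT dark, luminescence read.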
DT40 TDP1 CPT: growth inhibition of DT40 Tdp1-/-;hTDP1 cells with camptothecin (screen for TDP1 inhibitors) | 420,000 compounds, 12% hits | chicken DT40 Tdp1-/-;hTDP1 cells + 20 nM CPT, ATP luminescence, 48 h | Potency, µM (highest dose often 46.2 µM), for the others: at the highest dose activity change, negative = growth inhibition, actives largely listed as inhibitors | AID 686979; also: potency is read from the fitted curve at half-maximal effect; nearly all actives have a fitted effect of over 55% in size
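Chicken DT40 Tdp1-/- cells stably complemented with human TDP1 were seeded at 400 cells/well in medium containing 20 nM camptothecin, exposed to pin-transferred compounds, and grown at 37 °C for at least 48 hr. Viability was read as ATP luminescence.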
ELG1 DNA repair: inhibitors of ELG1-dependent DNA repair in HEK293T cells. HEK293T ELG1-luciferase reporter, luminescence, 16 h; DNA damage induced by 5-fluorouridine. Potency, µM (series often up to 46.1 µM), without a hit: top-dose activity change, negative = inhibition, actives largely listed as inhibitors. 330,000 compounds, 2.3% hits. AID 504467; also: potency is read from the fitted curve at half-maximal effect; nearly all actives have a fitted effect of over 55% in size
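In this reporter screen, reduction of luminescence relative to DMSO vehicle indicated activity. Compounds and 5-fluorouridine were added together to 2,000 cells per well, incubated for 16 hr at 37 °C, then developed with ONE-Glo.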
RORg inh: inhibitors of mouse ROR gamma transcriptional activity; P51450; Drosophila S2 Gal4-RORgamma UAS-luciferase reporter, 20 h; Potency, µM (highest dose often 53.6 µM), for inactives: at the top dose activity change, negative = inhibition, actives largely listed as inhibitors; 310,000 compounds, 5.4% hits; also: potency is read from the fitted curve at half-maximal effect; nearly all actives have a fitted effect of over 60% in size
Target sequence (P51450 whole entry, looked up, the tested form may be a part): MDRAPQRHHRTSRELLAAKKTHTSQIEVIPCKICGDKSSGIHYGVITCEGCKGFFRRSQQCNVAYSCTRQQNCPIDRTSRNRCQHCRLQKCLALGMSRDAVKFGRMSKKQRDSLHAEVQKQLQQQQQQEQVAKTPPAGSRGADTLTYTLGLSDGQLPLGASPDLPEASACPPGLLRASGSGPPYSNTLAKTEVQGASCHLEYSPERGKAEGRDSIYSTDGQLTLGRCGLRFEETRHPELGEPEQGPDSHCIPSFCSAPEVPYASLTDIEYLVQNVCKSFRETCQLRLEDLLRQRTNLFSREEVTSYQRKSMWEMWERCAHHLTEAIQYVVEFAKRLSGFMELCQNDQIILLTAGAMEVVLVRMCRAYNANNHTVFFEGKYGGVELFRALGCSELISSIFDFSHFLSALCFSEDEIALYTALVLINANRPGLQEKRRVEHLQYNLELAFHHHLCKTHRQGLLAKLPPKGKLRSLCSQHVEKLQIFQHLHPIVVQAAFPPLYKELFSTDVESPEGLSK
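Stable Schneider cell line, Gal4 DNA-binding domain fused to ROR gamma, UAS-luciferase. Cmpd 1 hr RT → CuSO4 700 uM final → 20 hr RT → luciferase reagent 10 min → luminescence.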
VP16 counter: Gal4-VP16 reporter inhibition counter-screen; Drosophila S2 Gal4-VP16 UAS-luciferase, luminescence, 20 h; AID 2546; Potency, µM (titrated, usually from 53.6 µM), for inactives: top-dose activity, negative = inhibition, actives largely listed as inhibitors; 310,000 compounds, 3.5% hits;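 also: Gal4-VP16 expression switched on by copper sulfate through the metallothionein promoter; potency is read from the fitted curve at half-maximal effect; nearly all actives have a fitted effect of over 50% in size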
Starred values were filed as active, the others as inactive; ? = inconclusive; . = not tested or not shown; [ ] = dose if it differs, or a comment. Unless noted, calls follow the shape of the dose curve; as a rule, active = well fitted curve in the direction sought with a large enough effect; inconclusive = small, poorly fitted or top-dose-only effect, or another doubt; inactive = no such curve, though single readings can be large; an effect the other way counts as inactive or inconclusive. % is scaled to controls: 0 for no effect and ±100 for the full control effect.

SMILES	IL-1B inflam inh	DT40 TDP1 no CPT	DT40 TDP1 CPT	ELG1 DNA repair	RORg inh	VP16 counter
Cn1nnnc1Sc1ncnc2scc(-c3ccccc3)c12	-104*	16µM*	15µM*	?	?	3%
O=S(=O)(Nc1cccc(S(=O)(=O)N2CCCCC2)c1)c1ccc(Cl)s1	31	-24%	-9%	-15%	.	.
Cc1ccccc1N1CCN(C(=O)c2ccccc2NC(=O)c2ccccc2C(=O)O)CC1	8	?	?	3%	1%	22%
O=C(CCS(=O)(=O)Cc1ccccc1F)N1CCc2ccccc2C1	21	16µM*	23µM*	0%	3%	-13%
CCN(CC)S(=O)(=O)c1cc(C(=O)Nc2cc(S(=O)(=O)N3CCOCC3)ccc2N2CCN(C)CC2)ccc1C	-3	?	?	.	.	.
Cc1cc(NC(=O)CSCC(=O)N(C)Cc2cccc(Cl)c2)no1	1	-18%	-22%	9%	.	.
COc1cc(OC)c(NS(=O)(=O)c2c(C(=O)N3CCCCCC3)c(C)n(C)c2C)cc1Cl	.	21µM*	?	.	.	.
COCCn1c(C)cc(/C=C2/SC(=O)N(C(C)C(=O)OC)C2=O)c1C (stereo not drawn)	-2	26µM*	?	?	14%	-25%
O=C(c1ccco1)c1nnn(Cc2ccccc2)c1-c1ccccc1	-3	21µM*	?	.	11%	18%
COc1cc(NC(=O)c2c(F)c(F)c(OC)c(F)c2F)ccc1NC(=O)c1cccs1	0	18µM*	21µM*	-22%	15%	0%
Cc1ccccc1C(=O)N1CC/C(=N\OS(=O)(=O)O)c2ccc(Cl)cc21	.	-3%	-24%	.	.	.
C(=N\Nc1ccc2nncn2n1)/c1ccccn1	.	23µM*	12µM*	5.8µM*	-32%	5%
CSc1ccccc1OC1CCN(Cc2ccccc2)CC1	-82*	?	-10%	-1%	-3%	5%
COCCNC(=O)CSc1nc2cc(OC)c(OC)cc2c(=O)n1CCC1=CCCCC1	28	-18%	-15%	?	23%	-9%
COc1cnc(-c2ccccc2)nc1Oc1ccc(Cl)cc1C	11	-1%	-4%	-3%	16%	-23%
Cn1c(=O)n(C)c2cc(N3CCOCC3)c(NS(=O)(=O)c3ccc(Br)cc3)cc21	.	?	15µM*	.	.	.
C/C=C/c1ccc(OCC(O)CNCC(c2ccc(OC)cc2)N(C)C)c(OC)c1 (stereo not drawn)	-57*	?	?	13%	-26%	0%
Cc1ccc(-n2nnnc2CNC(=O)C(=O)c2c[nH]c3ccccc23)cc1C	20	-22%	-20%	.	.	.
O=C(c1ccccc1)N1N=C(c2ccco2)CC1c1cccs1 (stereo not drawn)	-14	21µM*	?	0%	2%	-17%
COc1ccc2c(Sc3ccccc3)c(C(=O)NCCCN3CCCCC3)[nH]c2c1	.	18µM*	?	.	.	.
COc1ccc(NC(=O)c2ccc(C(=O)Nc3ccc(OC)cc3OC)cc2)c(OC)c1	18	-19%	7%	?	-3%	-7%
CC/C(=C\c1ccc(N(C)C)cc1)c1ccncc1	-64*	?	23µM*	.	.	.
Cc1c(C(=O)NC2CCS(=O)(=O)C2)oc2ccccc12 (stereo not drawn)	12	0%	-1%	2%	2%	-9%
NCCCC[C@H](NC(=O)[C@H](CS)NC(=O)[C@@H](N)Cc1cnc[nH]1)C(=O)N[C@@H](Cc1ccccc1)C(=O)N[C@@H](Cc1c[nH]c2ccccc12)C(=O)N[C@@H](Cc1c[nH]c2ccccc12)C(=O)O	.	.	.	.	12%	-1%
COc1ccccc1C1CC(=O)Oc2cc3c(cc21)OCO3 (stereo not drawn)	.	.	.	.	11%	1%
